The record followed here is PubChem BioAssay (EPA / NIEHS).

Results filed as inconclusive are left out. Calls of active or inactive are those of the source. How the source made its calls: active means hit-call score of the fitted dose curve at least 0.9, where 1 is the maximum; inconclusive means response in the unintended direction; inactive means score below 0.9.

This assay is described as follows: ACEA_ER_80hr: ACEA Biosciences xCELLigence Real-Time Cell Analysis on Estrogen Receptor Agonism for Proliferation (AID 2282667). To be noted: T47D proliferation, impedance (xCELLigence), 80 h. A digest of the protocol: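 T47D human breast cells were seeded on electrode plates, monitored overnight, then exposed continuously to compounds in eight-point 1:4 dilutions from 100 uM (max 0.5% DMSO). Impedance-based growth was read at 80 h, fitted upward relative to DMSO.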
In the case of `CCCCC(CC)COP(=O)(Oc1ccccc1)Oc1ccccc1` (stereo not drawn), the compound was called inactive.
Same read-out and setting: the same measure for `O=C(O)C(F)(F)C(F)(F)C(=O)O`: “inactive”; for `N#C/C=C/c1ccccc1`: “inactive”; for `C=CC(=O)OCC(CC)(COC(=O)C=C)COC(=O)C=C`: “inactive”.
On the same count and under the same terms, the same measure for `Oc1ccccc1Br`: “inactive”.
On to `CC(C)(C)c1ccccc1OP(=O)(Oc1ccccc1)Oc1ccccc1`, for which the result was inactive.
The same measure, in the same setting: the same measure for `O=P(OCC(Br)CBr)(OCC(Br)CBr)OCC(Br)CBr` (stereo not drawn): “inactive”; for `Cn1[nH]nnc1=S`: “inactive”.
As for `O=S1(=O)OCC2C(CO1)C1(Cl)C(Cl)=C(Cl)C2(Cl)C1(Cl)Cl` (stereo not drawn), the AC50 is 0.0213 µM (active).
With `CCOP(=S)(OCC)SCSc1ccc(Cl)cc1`, the compound was classed as inactive.
As for `NC(=O)C(F)(F)C(F)(F)F`, the AC50 was 20.5 µM (active).
Regarding `CCOP(=S)(OCC)SCn1nnc2ccccc2c1=O`, the call was inactive.
The same measure, in the same setting: the same measure for `O=C(O)C(F)(OC(F)(F)C(F)(F)C(F)(F)F)C(F)(F)F` (stereo not drawn): “inactive”.
